The source made the active and inactive calls.
experiment: optical density shifts of acrAB sulA E. coli – strain DRC41, OD650, 48 h, E. coli filamentation inducer project, primary screen (AID 1152); conditions: higher = more signal, called active from +8 up or from −8 down;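 further: E. coli MC1000 strain DRC41 lacking acrAB efflux pump and sulA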

z-score, inactive:
CC(C)[Si]1(C(C)C)O[C@@H](c2ccccc2)c2cc(-c3ccc(-c4ccc(Cl)c(Cl)c4)o3)nc(-c3ccccc3)c21 -1.12, OCCCC1=CC(c2cccs2)N(Cc2cc3c(cc2Br)OCO3)CC1 (stereo not given) -1.3, CCOC(=O)C[C@H]1[C@H](OC(=O)c2ccc(C(=O)c3ccccc3)cc2)[C@@H](NC(=O)c2ccc3ccccc3c2)c2cc(OCCCO)ccc2N1C(=O)Cc1ccc(OC)cc1 0.739, C=C(CC1([C@@H](NP(=O)(c2ccccc2)c2ccccc2)[C@H]2C[C@@H]2CCCC)CC1)c1ccccc1 -1.67, COc1cc(COC(C)=O)ccc1OC(C)=O 3.19, C=C(CCCC)/C(=C/C[C@@H](OC(=O)c1ccncc1)c1ccc(OCCO)cc1)c1cc(C(=O)OC)ccc1OC 0.4, C=C(CCCC)C(=O)CC[C@@H](OC(=O)c1ccccc1-c1ccccc1C(=O)O)c1ccc(OCCO)cc1 -0.181, COCCOC(=O)N1C(=O)[C@@]2(c3cc(C#CCC(C(=O)OC)C(=O)OC)ccc31)[C@H](C(=O)Nc1nc3ccccc3s1)[C@H]1C(=O)O[C@H](c3ccccc3)[C@H](c3ccccc3)N1[C@@H]2c1ccccc1OCCO 0.275, NC(=O)N1C(=O)C2C(C1=O)C1C=C(c3ccc(CO)cc3)C2C(c2cccs2)N1Cc1cccc(OC(F)(F)F)c1 (stereo not given) -3.19, COCCOC(=O)N1C(=O)[C@@]2(c3cc(C#CCNC(N)=O)ccc31)[C@H](C(=O)N1CCN(c3ncccn3)CC1)[C@H]1C(=O)O[C@H](c3ccccc3)[C@H](c3ccccc3)N1[C@@H]2c1ccc(OCCO)cc1 -0.492
